Screens as filed in PubChem BioAssay.
Sampled rows, rich in hits. Any-hit rate of the full collection: about 11%.
HCV inh: HCV inhibition | 3.4% of 340,000 active | Potency, µM (doses to about 41.8 µM), without a hit: at the highest dose activity change, negative = inhibition, usual class: inhibitors | Huh7.5.1 HCVcc-Cre infection, luciferase reporter, 44 h
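Seed cells (1,000/well) for 4 h; treat with compound and infect with HCVcc-Cre, moi about 0.5. Incubate 44 h, then detect luciferase activity.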
AmpC inh detg: inhibitors of E. coli AmpC beta-lactamase with detergent | P00811 | AmpC hydrolysis of nitrocefin, absorbance 480 nm, 0.01% Triton | Potency, µM (titrated, usually from 114 µM), inactives show at the highest dose activity change, negative = inhibition, hits mostly inhibitors | 0.041% of 370,000 active | AID 485294;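 note: 0% = no-compound wells and -100% = no-enzyme wells; nearly all actives have a fitted effect of over 25% in size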
Target sequence (P00811 whole entry, looked up): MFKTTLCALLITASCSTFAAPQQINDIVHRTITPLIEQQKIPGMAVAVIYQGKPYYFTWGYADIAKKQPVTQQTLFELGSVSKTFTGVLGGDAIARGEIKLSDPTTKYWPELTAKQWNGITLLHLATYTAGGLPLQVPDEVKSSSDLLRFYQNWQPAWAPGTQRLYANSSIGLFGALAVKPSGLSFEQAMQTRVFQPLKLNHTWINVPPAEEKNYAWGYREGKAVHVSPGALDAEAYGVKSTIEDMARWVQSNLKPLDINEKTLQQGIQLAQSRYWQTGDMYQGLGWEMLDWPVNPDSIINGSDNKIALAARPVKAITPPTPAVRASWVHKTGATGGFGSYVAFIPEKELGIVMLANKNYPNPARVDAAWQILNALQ
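AmpC (5.3 nM in the dispensed reagent) in 20 mM phosphate pH 7.0 with 0.01% (detergent screen) or 0.0001% Triton X-100 was preincubated with compounds for 15 min at room temperature. Nitrocefin was then added from an 800 uM solution, and hydrolysis was followed at 480 nm.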
Pf growth 96h: P. falciparum growth inhibition at 96 hour, primary screen for plastid delayed-death inhibitors. Potency, µM (highest dose often 28.7 µM), inactives show at the top dose activity change, negative = inhibition, usual class: inhibitors. AID 504834. P. falciparum luciferase reporter growth, 96 h. 6.9% of 320,000 active
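Plates of compound plus infected erythrocytes (2% hematocrit, 0.05% parasitemia final) incubate 96 hours, 37 C, 5% CO2. Detection reagent added; reduced luminescence from the parasites' luciferase reporter flags inhibition.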
AMA1-RON2 inh: inhibitors of Plasmodium falciparum AMA1-RON2 interaction; AlphaScreen AMA1-biotinylated RON2 peptide binding; Potency, µM (top dose mostly 58.2 µM), for the others: at the top dose activity change, negative = inhibition, usual class: inhibitors; 0.2% of 360,000 active;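 note: 0% = vehicle wells and -100% = peptide control; nearly all actives have a fitted effect of over 45% in size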
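AMA1 (3D7) with his tag at 25 nM final met compounds first, then biotinylated RON2 peptide at 25 nM; detection used donor plus acceptor beads, 10 µg/mL apiece, read by AlphaScreen after 30 min at room temperature.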
Pf growth 48h: inhibits P. falciparum growth in the first generation, 48 h; P. falciparum luciferase growth in erythrocytes, 48 h; Potency, µM (doses to about 28.7 µM), inactives show at the top dose activity change, negative = inhibition, usual class: inhibitors; 5.9% of 310,000 active
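Here the parasites carry a stable luciferase gene and grow inside erythrocytes in Albumax-based RPMI medium with compound for one erythrocytic cycle. Activity is scored as loss of luminescent signal.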
AmpC no deterg: AmpC beta-lactamase inhibition without detergent; AmpC nitrocefin hydrolysis, absorbance 480 nm, 0.0001% Triton; Potency, µM (highest dose often 57.1 µM), without a hit: at the highest dose activity change, negative = inhibition, most hits filed as inhibitors; 0.52% of 330,000 active;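 note: plate controls were no compound for no effect and no enzyme for full effect; nearly all actives have a fitted effect of over 20% in size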
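20 mM phosphate pH 7.0 + 0.01% (detergent screen) or 0.0001% Triton X-100; 5.3 nM AmpC reagent; cpd preinc 15 min RT; nitrocefin (800 uM stock) to start; A480 q20 s × 4 min; Activity was normalised to no-enzyme and no-compound control wells.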
The depositor's hits bear a star; ? = inconclusive; / = no result shown; [ ] = another dose, or the depositor's remark. Calls come from the whole dose curve; as a rule, active = well fitted curve in the direction sought with a large enough effect; inconclusive = small, poorly fitted or top-dose-only effect, or another doubt; inactive = no such curve, though single readings can be large; an effect the other way counts as inactive or inconclusive. Unless noted, % is set by controls: 0 for no effect and ±100 for the full control effect; potency is the fitted concentration of half-maximal effect.

SMILES	HCV inh	AmpC inh detg	Pf growth 96h	AMA1-RON2 inh	Pf growth 48h	AmpC no deterg
CC(=O)Nc1ccc(Nc2ccc3cc(S(=O)(=O)N4CCCCC4)ccc3n2)cc1	/	2.2%	/	/	/	/
Cc1ccc2c(c1)S/C(=C/c1ccc[n+](CCO)c1)N2C	1.58µM*	-9.1%	4.3%	8.3%	?	-19.9%
Cc1ccc(S(=O)(=O)C(CNC(=O)COc2ccccc2)c2ccco2)cc1 (centres undefined)	/	-0.6%	/	/	/	/
COc1ccc(N2CCN(C(=O)C3CCCN(S(=O)(=O)c4ccc(C)cc4)C3)CC2)cc1 (centres undefined)	2.51µM*	0.7%	35.4%	-7.3%	?	105.9%
COc1ccc(S(=O)(=O)N2CCCCC2)cc1NC(=O)Cc1cccs1	-8.2%	-3.1%	?	-0.5%	11.7µM*	-25.0%
CC(CN1CCCCCC1)C(=O)NN (centres undefined)	7.1%	1.2%	36.0%	1.8%	11.0%	-33.4%
COC(=O)c1cc2oc3ccccc3c2n1CC(=O)Nc1ccc(Cl)cc1F	/	16.2%	/	/	/	/
CCOC(=O)c1ccc(NC(=O)C(Cc2ccccc2)NS(=O)(=O)c2ccc(Br)s2)cc1 (centres undefined)	/	15.8%	/	/	/	/
CCCCOc1ccc(Cc2c(Cl)nc(SC)nc2N2CCOCC2)cc1	-25.5%	-17.6%	45.4%	2.4%	13.1µM*	-36.2%
Cc1cc(OC(=O)CCNC(=O)OC(C)(C)C)c2c3c(c(=O)oc2c1)CCC3	?	5.2%	4.65µM*	-4.2%	4.65µM*	-8.5%
CC1CCCCN1C(=O)CSc1nnc2c(n1)[nH]c1ccccc12 (centres undefined)	-24.8%	2.9%	11.7µM*	2.0%	1.65µM*	-16.4%
CCC(C)NC(=O)c1c(N)n(CCCOC)c2nc3ccccc3nc12 (centres undefined)	8.1%	-22.1%	2.33µM*	26.5%	?	199.9%
Cc1cc(=O)oc2cc(OCC(=O)NCCc3c[nH]c4ccc(F)cc34)ccc12	-19.1%	2.2%	9.0%	-10.6%	1.8%	-33.9%
Cc1ccc(NC(=O)COc2ccccc2)cc1S(=O)(=O)N1CCCCC1	/	/	/	-8.2%	/	/
CN1C(=O)C(C)(C)c2cc(S(=O)(=O)N3CCC(C(=O)Nc4ccc(Cl)cc4)CC3)ccc21	2.8%	1.2%	45.3%	6.3%	2.4%	-9.1%
Nc1c(C(=O)NCCN2CCOCC2)c2nc3ccccc3nc2n1Cc1ccccc1	4.0%	2.0%	?	-16.2%	?	105.7%
CCc1ccc(OCCCCN(C)Cc2ccccc2)cc1	-26.4%	?	13.1µM*	?	-2.3%	14.2%
O=S(=O)(/N=C(/Nc1cccc2ccccc12)c1ccccc1)c1ccc(Br)cc1	-18.6%	?	4.15µM*	-10.8%	12.9%	-34.5%
CCCN1C(=O)c2ccccc2NC1c1ccc(Cl)c(Cl)c1 (centres undefined)	?	1.7%	9.28µM*	-3.1%	?	-28.0%
Cc1noc(C)c1S(=O)(=O)N(CC(=O)NCc1ccc2c(c1)OCO2)c1ccc(C(C)C)cc1	?	-14.1%	-18.9%	0.0%	/	-14.5%
CCCNC(=O)c1cn(CC)c2cc(N3CCN(C)CC3)c(F)cc2c1=O	-4.9%	6.0%	?	1.6%	/	20.3%
CCOC(=O)C1=C(CN2CCN(C(=O)c3ccco3)CC2)NC(=O)NC1c1ccc(C)cc1 (centres undefined)	18.2%	1.1%	?	1.0%	13.1µM*	79.3%
Cc1noc(C)c1CSCC(=O)Nc1nc2ccccc2s1	-24.6%	?	?	-3.9%	16.6%	-29.3%
CCOc1ccc(CC(=O)Nc2c(C(=O)c3ccc(C)cc3)oc3ccccc23)cc1OCC	/	3.0%	/	/	/	/
O=[N+]([O-])c1ccc(NC(=S)NCCc2ccc(F)cc2)cc1	?	-1.6%	5.22µM*	-3.9%	10.4µM*	-30.9%
COc1ccc(CC(=O)Nc2c(C(N)=O)oc3ccccc23)cc1OC	3.9%	-8.0%	-0.6%	1.2%	-8.0%	-0.6%
COc1cc2c(cc1OC)C1O[C@](CCCCN3C(=O)c4ccccc4C3=O)(C2)OC2=C1C(=O)OC1(CCCCC1)C2	/	-9.6%[22.9 µM]	?	/	?	-5.6%[11.4 µM]
CCCc1cc(=O)oc2cc(OCC(=O)NCCc3c[nH]c4ccccc34)ccc12	4.47µM*	-8.2%	-11.1%	-7.5%	-23.0%	-50.4%
